The text below walks through data of PubChem BioAssay (NCATS).

The structures appear in SMILES notation. Records with an inconclusive call do not appear. A number with no mark means an inactive call. Activity calls are given as the source filed them. The call rests on the fitted dose curve; in most records, active means well fitted inhibition curve with a large enough effect; inconclusive means small, poorly fitted or top-dose-only effect; inactive means flat fitted curve, though single readings scatter.
On the % scale 0 is the no-effect control and ±100 the full control effect; potency means the concentration at half of the fitted maximal effect.

Chain of Voltage-gated inwardly rectifying potassium channel KCNH2 (Homo sapiens) (Q12809 whole entry, looked up): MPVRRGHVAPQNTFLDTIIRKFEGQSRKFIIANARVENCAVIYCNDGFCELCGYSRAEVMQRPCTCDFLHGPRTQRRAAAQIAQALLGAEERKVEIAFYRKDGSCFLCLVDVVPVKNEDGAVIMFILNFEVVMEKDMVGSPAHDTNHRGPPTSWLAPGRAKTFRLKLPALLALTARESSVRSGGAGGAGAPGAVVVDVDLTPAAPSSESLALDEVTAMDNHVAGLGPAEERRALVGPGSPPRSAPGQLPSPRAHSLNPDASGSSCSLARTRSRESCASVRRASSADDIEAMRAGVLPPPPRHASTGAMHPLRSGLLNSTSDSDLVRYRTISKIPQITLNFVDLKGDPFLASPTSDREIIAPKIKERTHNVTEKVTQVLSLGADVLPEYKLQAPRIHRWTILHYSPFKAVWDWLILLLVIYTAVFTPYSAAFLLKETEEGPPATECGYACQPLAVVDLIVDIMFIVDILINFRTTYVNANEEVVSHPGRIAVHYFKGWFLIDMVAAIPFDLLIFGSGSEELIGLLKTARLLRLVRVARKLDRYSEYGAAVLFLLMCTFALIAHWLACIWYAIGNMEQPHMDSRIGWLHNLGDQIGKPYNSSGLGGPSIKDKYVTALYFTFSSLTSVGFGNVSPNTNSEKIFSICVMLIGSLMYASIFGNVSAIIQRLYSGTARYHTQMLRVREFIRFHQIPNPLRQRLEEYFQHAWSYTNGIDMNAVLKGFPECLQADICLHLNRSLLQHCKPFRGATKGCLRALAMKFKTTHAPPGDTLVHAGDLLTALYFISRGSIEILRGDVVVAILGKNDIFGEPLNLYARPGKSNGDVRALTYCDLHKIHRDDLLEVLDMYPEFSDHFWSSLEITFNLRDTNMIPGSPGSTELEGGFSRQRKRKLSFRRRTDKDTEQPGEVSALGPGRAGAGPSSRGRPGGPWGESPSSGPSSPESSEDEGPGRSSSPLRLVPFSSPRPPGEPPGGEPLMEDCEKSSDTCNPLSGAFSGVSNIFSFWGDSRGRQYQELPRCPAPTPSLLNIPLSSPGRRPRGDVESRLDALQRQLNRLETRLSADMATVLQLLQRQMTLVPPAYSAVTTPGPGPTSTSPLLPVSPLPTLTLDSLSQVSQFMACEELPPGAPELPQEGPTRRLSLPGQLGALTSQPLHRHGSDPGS

The target of this assay is Voltage-gated inwardly rectifying potassium channel KCNH2 (Homo sapiens) (UniProt Q12809). Description: qHTS Assay for Small Molecule Inhibitors of the Human hERG Channel Activity (AID 588834).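 Further: lower thallium flux fluorescence means stronger hERG block; nearly all actives have a fitted effect of over 50% in size.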 On activity change, negative = inhibition: top concentration of the series differs between compounds. To be noted: U2OS BacMam hERG, FluxOR thallium flux fluorescence; series mostly up to 46.1 µM; activity change, negative = inhibition: at the top concentration. The method, boiled down:
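Concentration-response qHTS measuring drop in thallium-sensitive dye signal. U2OS cells carrying BacMam hERG; compound exposure ~10 min, then stimulation buffer and 2 min read at 1 sec intervals.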
Regarding `CC(C)[C@@H]1CC[C@@H](C)CC1=O`, the “activity change, negative = inhibition” value is -19.7%. `CC(=O)OCC1=C(C(=O)O)N2C(=O)[C@@H](NC(=O)CSc3ccncc3)[C@H]2SC1`: the Potency entry is “inactive”.

`CC(O)Cn1cnc2c1c(=O)n(C)c(=O)n2C` (stereo unspecified): the “activity change, negative = inhibition” value is -3.74% [at 20.6 µM]. Turning to `C[C@H]1O[C@@H](O[C@H]2CC[C@@]3(C)[C@H](CC[C@@H]4[C@@H]3C[C@@H](O)[C@]3(C)[C@@H](C5=CC(=O)OC5)CC[C@]43O)C2)C[C@H](O)[C@@H]1O[C@H]1C[C@H](O)[C@H](O[C@H]2C[C@H](O)[C@H](O[C@@H]3O[C@H](CO)[C@@H](O)[C@H](O)[C@H]3O)[C@@H](C)O2)[C@@H](C)O1`, the “activity change, negative = inhibition” value is 2.38%. The same measure, in the same setting: then `C=C1c2cccc(O)c2C(O)=C2C(=O)[C@]3(O)C(O)=C(C(N)=O)C(=O)[C@@H](N(C)C)[C@@H]3[C@@H](O)[C@H]12`, with -7.67% [at 20.6 µM].

Regarding `O=C1c2cccc3c2[C@H](CCC3)CN1[C@@H]1CN2CCC1CC2`, the Potency was 12.6 µM (active). As for `CC(CNC1CCCCC1)OC(=O)c1ccccc1` (stereo unspecified), the “activity change, negative = inhibition” value is -11% [at 20.6 µM]. Still for that read-out and setting: then `Nc1nc(Cl)nc2c1ncn2[C@@H]1O[C@H](CO)[C@@H](O)[C@@H]1F`, with 7.1%. Still for that read-out and setting: then `Cc1cn([C@H]2C[C@H](F)[C@@H](CO)O2)c(=O)[nH]c1=O`, with 0.731%; and `CC(C(=O)O)c1cccc(Oc2ccccc2)c1` (stereo unspecified), with 4.48% [at 20.6 µM]; and `C[C@H]1[C@H]2CC[C@H]3[C@@H]4CC=C5C[C@@H](N(C)C)CC[C@]5(C)[C@H]4CC[C@]23CN1C`, with 6.94%. As for `O=C1OC2(c3ccccc31)c1cc(Br)c(O)c(Br)c1Oc1c2cc(Br)c(O)c1Br`, the Potency is 5.62 µM (active). For the molecule `CC(C)(C)NCC(O)COc1cccc2c1C[C@H](O)[C@H](O)C2` (stereo partly specified), the “activity change, negative = inhibition” value was 6.16% [at 20.6 µM]. `N#C/C(=C1\SCC(c2ccccc2Cl)S1)n1ccnc1` (stereo unspecified): the “activity change, negative = inhibition” value was 4.13%. Still for that read-out and setting: then `C[C@]12CCC(=O)C=C1C=C[C@@H]1[C@@H]2CC[C@@]2(C)[C@H]1CC[C@@]21CCC(=O)O1`, with -19.7%.

On to `C[C@@]12C(=O)OC(=O)[C@]1(C)C1CCC2O1`, for which the “activity change, negative = inhibition” value was 2.73% [at 20.6 µM]. Same read-out and setting: then `CC(C)Cn1cnc2c1c(=O)n(C)c(=O)n2C`, with 20.7%; and `CN(C)CCOC(=O)C(c1ccccc1)C1(O)CCCC1` (stereo unspecified), with 0.576%; and `CCOC(=O)[C@H](CCc1ccccc1)N[C@@H](C)C(=O)N1[C@H](C(=O)O)C[C@@H]2CCC[C@@H]21`, with 13.3%. For the molecule `O=C(N/N=C/c1ccc([N+](=O)[O-])o1)c1ccc(O)cc1`, the “activity change, negative = inhibition” value is -28.6% [at 20.6 µM].

For `CCN[C@@H]1C[C@H](N)[C@@H](OC2OC(CN)=CCC2N)[C@H](O)[C@H]1O[C@H]1OC[C@](C)(O)[C@H](NC)[C@H]1O` (stereo partly specified), the “activity change, negative = inhibition” value was 16.3%.

With `O=C1OC(CN2CCOCC2)CN1/N=C/c1ccc([N+](=O)[O-])o1` (stereo unspecified), the “activity change, negative = inhibition” value was 3.51% [at 20.6 µM]. Take `CC(C)n1c(/C=C/[C@@H](O)C[C@@H](O)CC(=O)O)c(-c2ccc(F)cc2)c2ccccc21`: the “activity change, negative = inhibition” value is -2.4%.

Turning to `C[C@@H](O)[C@H]1C(=O)N2C(C(=O)O)=C([C@H]3CCCO3)S[C@H]12`, the “activity change, negative = inhibition” value was -5.72%. Still for that read-out and setting: the same measure for `CCN1CCN(C(=O)N[C@@H](C(=O)N[C@@H]2C(=O)N3C(C(=O)O)=C(CSc4nnnn4C)CS[C@H]23)c2ccc(O)cc2)C(=O)C1=O`: 4.17%; for `C#C[C@]1(O)CC[C@H]2[C@@H]3[C@H](C)CC4=C(CCC(=O)C4)[C@H]3CC[C@@]21C`: 1.08%. `NC(N)=NN=C(/C=C/c1ccc([N+](=O)[O-])o1)/C=C/c1ccc([N+](=O)[O-])o1`: the Potency was 0.0891 µM (active). Turning to `CC(=O)O[C@]1(C(C)=O)CC[C@H]2[C@@H]3C=C(C)C4=CC(=O)CC[C@]4(C)[C@H]3CC[C@@]21C`, the “activity change, negative = inhibition” value is -8.48% [at 20.6 µM]. For `CCCCCCCCCCC[C@@H](C[C@@H]1OC(=O)[C@H]1CCCCCC)OC(=O)[C@H](CC(C)C)NC=O`, the “activity change, negative = inhibition” value is -1.89%. As to `CCC(Cc1c(I)cc(I)c(N)c1I)C(=O)O` (stereo unspecified), the “activity change, negative = inhibition” value is -6.31% [at 20.6 µM]. Turning to `CCN(CC)CCOC(=O)C(Cc1cccc2ccccc12)CC1CCCO1` (stereo unspecified), the Potency is 7.94 µM (active). Turning to `COc1ccc(S(=O)(=O)N2c3ccc(Cl)cc3[C@@](O)(c3ccccc3Cl)[C@H]2C(=O)N2CCC[C@@H]2C(N)=O)cc1OC`, the “activity change, negative = inhibition” value is -28.2%. Still for that read-out and setting: then `CCCCN1C[C@H](O)[C@@H](O)[C@H](O)[C@H]1CO`, with -1.28%; and `N[C@H](C(=O)O)[C@@H](O)c1ccc(O)c(O)c1`, with 10.2%. Consider `CC[C@]12CCCN3CCc4c(n(c5ccccc45)C(=O)C1)[C@@H]32`, for which the Potency was 0.447 µM (active). Regarding `NS(=O)(=O)c1cc2c(cc1Cl)NC(CC1CCCC1)NS2(=O)=O` (stereo unspecified), the “activity change, negative = inhibition” value is 10.6% [at 20.6 µM].
